Results filed as inconclusive are left out. Activity calls are given as the source filed them. Calls follow the shape of the dose curve; as a rule, active = well fitted curve in the direction sought with a large enough effect; inconclusive = small, poorly fitted or top-dose-only effect, or another doubt; inactive = no such curve, though single readings can be large or run the other way.

Sequence of Polyunsaturated fatty acid lipoxygenase ALOX15 (Homo sapiens) (P16050 whole entry, looked up): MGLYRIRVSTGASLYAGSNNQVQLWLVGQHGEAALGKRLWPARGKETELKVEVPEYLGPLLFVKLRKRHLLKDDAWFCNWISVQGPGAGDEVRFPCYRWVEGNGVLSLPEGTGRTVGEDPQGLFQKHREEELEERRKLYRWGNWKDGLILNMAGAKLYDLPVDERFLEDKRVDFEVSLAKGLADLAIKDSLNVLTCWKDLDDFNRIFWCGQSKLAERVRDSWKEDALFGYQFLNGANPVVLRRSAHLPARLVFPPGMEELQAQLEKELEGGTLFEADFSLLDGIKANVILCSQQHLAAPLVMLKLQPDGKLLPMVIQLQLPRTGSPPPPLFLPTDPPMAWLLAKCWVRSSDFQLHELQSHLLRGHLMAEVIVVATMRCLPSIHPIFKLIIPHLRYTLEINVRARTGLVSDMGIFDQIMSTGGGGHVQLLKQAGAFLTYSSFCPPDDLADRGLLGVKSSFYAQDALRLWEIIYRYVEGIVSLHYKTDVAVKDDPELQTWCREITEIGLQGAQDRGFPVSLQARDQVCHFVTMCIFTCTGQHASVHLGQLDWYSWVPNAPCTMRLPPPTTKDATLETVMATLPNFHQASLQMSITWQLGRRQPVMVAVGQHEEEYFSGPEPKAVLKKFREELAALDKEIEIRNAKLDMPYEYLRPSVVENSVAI

In the assay the target is Polyunsaturated fatty acid lipoxygenase ALOX15 (Homo sapiens) (UniProt P16050). The experiment in a line: Counterscreen qHTS for inhibitors of human arachidonate 12S-lipoxygenase (ALOX12): ALOX15 Assay. As to conditions: purified ALOX15 enzyme activity; series mostly up to 110 µM. The method, boiled down:
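Purified human ALOX15 (15hLO-1) at 40 nM in 25 mM HEPES, 0.01% Triton X-100, pH 7.5, preincubated with compound 15 min at RT. Then 50 uM arachidonic acid for 30 min; hydroperoxide detected by Fe-xylenol orange as the 573/405 nm absorbance ratio.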
For orientation: A counterscreen serves to expose hits that act by an unwanted route or on another target.
Regarding `O=C1NCc2ccccc2CC12CCN(Cc1cc(F)ccc1F)C2` (configuration not stated), the result was inactive. Under `Cc1cc(C(=O)NC2CCCC2)c2c(C3CCNC3)noc2n1` (configuration not stated) stands “inactive”. Under `CN1CC(=O)N(c2cccc(F)c2)Cc2c1ncnc2N1CCC(F)CC1` stands “inactive”; under `O=C1NCc2ccccc2CC12CCN(Cc1cccc(Br)c1)C2` (configuration not stated), “inactive”.

As to `CC(=O)N1CCN(c2ccc(Cl)nn2)C(=O)C1`, the compound was classed as inactive. The entry for `CC(=O)NCCCC(=O)N1CCOC2(CCN(C(=O)CCCN)CC2)C1` is “inactive”; for `Cc1ccccc1N(C)C1CN(C(=O)OC(C)(C)C)C1` it is “inactive”. For `COc1cccc(O)c1CN1CCCC12Cc1ccccc1CNC2=O` (configuration not stated), the compound was classed as inactive. The entry for `CCN(c1ccc2c(c1)OCO2)C1CN(C(=O)OC(C)(C)C)C1` is “inactive”; for `CNC(=O)c1cn2c(n1)CN([S+](C)(=O)[O-])CC2` it is “inactive”; for `CN1CC(=O)N(C2CCNC2)Cc2c1ncnc2N1CCC(N2CCCCC2)CC1` (configuration not stated) it is “inactive”. The entry for `CN1CC(=O)N(C2CCNC2)Cc2c(NC3CCN(Cc4ccccc4)CC3)ncnc21` (configuration not stated) is “inactive”; for `O=C(O)CCCC(=O)N1Cc2ccccc2CC2(CCCCN2CCc2ccccc2)C1` (configuration not stated) it is “inactive”.

As for `O=Cc1cccc(N2CCN(C(=O)c3ccc4c(c3)OCO4)CC2=O)c1`, the outcome was inactive.

As for `CCc1nc2c(c(-c3ccc(OC)cc3)n1)CCN(Cc1ccc(C(F)(F)F)cc1)CC2`, the call was inactive.

With `Cn1nc(C2CCCNC2)c2c(C(=O)NC3CC3)cc(C3CC3)nc21` (configuration not stated), the compound was called inactive. Turning to `O=C1Nc2ccccc2CN(CC2CC2)C12CCNCC2`, the result was inactive. Under `O=C(O)CCC(=O)N1Cc2ccccc2CC2(CCCN2Cc2ccccc2)C1` (configuration not stated) stands “inactive”. Under `c1ccc2c(c1)CCN2C1CN(Cc2cccc3ccccc23)C1` stands “inactive”. For `CNCc1ccccc1-c1ccccc1`, the outcome was inactive. With `O=C1NC(=NC2CCCC2)C2(CCN(CC3CCCCC3)CC2)N1c1cc(F)cc(F)c1`, the result was inactive. The entry for `CCNc1ncnc2c1CN(C1CCCNCC1)C(=O)CN2C` (configuration not stated) is “inactive”; for `CCN1CCC(c2nc3ccc(C)cc3c(=O)[nH]2)CC1` it is “inactive”; for `COc1ccc(C(=O)N2CCOC3(CCN(C(=O)CN)CC3)C2)cc1` it is “inactive”.

For the compound `CC(C)CNC(=O)c1cc(C2CC2)nc2onc(C3CCNCC3)c12`, the result was inactive.

Turning to `O=C(O)CCCC(=O)N1Cc2ccccc2CC2(CCCN(Cc3ccccn3)C2)C1` (configuration not stated), the result was inactive. Under `CN1CCN(CC2(N)CCCCC2)CC1` stands “inactive”; under `O=C(NC1CCCCC1)N1CCC(c2nnc3n2CCNC3)CC1`, “inactive”. The entry for `CCCC(=O)N1Cc2ccccc2CC2(CCCCN2Cc2ccccn2)C1` (configuration not stated) is “inactive”; for `C[S+](=O)([O-])N1CCC(c2nnc3n2CCNC3)CC1` it is “inactive”; for `O=C(C1CCCC1)N1CC2(CCN(Cc3ccc(Cl)cc3)C2)Cc2ccccc21` (configuration not stated) it is “inactive”. The entry for `Fc1ccc(OC2CN(CC3CC3)C2)cc1F` is “inactive”; for `CN1CC(=O)N(C2CCCNC2)Cc2c(NCC3CCCCCC3)ncnc21` (configuration not stated) it is “inactive”; for `O=C1NC(=NC2CCCC2)C2(CCCN([S+](=O)([O-])c3cccc(C(F)(F)F)c3)C2)N1c1cc(F)cc(F)c1` (configuration not stated) it is “inactive”. As for `O=C(Nc1ccc(Cl)cc1Cl)c1c[nH]c2cccnc12`, the result was inactive. Under `CCCN1CCCC12Cc1ccccc1CN(C(=O)CCCC(=O)O)C2` (configuration not stated) stands “inactive”; under `COc1cccc(-c2ccc(CN)cc2)c1`, “inactive”.

The record behind these values is PubChem BioAssay AID1671192 (National Center for Advancing Translational Sciences (NCATS), 2021).
